# Measured values from ChEMBL document CHEMBL1961873, “Compounds: GSK PKIS; Assays: Nanosyn kinase panel” (2012).
# Legend:
# [1] = target: Sphingosine kinase 1 (Homo sapiens) (UniProt Q9NYA1); settings: at 1 µM;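 further: mean SPHK1 inhibition value reported from the GSK PKIS kinase panel screen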
# [2] = target: T1, Sphingosine kinase 2 (Homo sapiens) (UniProt Q9NRA0); settings: at 0.1 µM
# T1 sequence (whole entry): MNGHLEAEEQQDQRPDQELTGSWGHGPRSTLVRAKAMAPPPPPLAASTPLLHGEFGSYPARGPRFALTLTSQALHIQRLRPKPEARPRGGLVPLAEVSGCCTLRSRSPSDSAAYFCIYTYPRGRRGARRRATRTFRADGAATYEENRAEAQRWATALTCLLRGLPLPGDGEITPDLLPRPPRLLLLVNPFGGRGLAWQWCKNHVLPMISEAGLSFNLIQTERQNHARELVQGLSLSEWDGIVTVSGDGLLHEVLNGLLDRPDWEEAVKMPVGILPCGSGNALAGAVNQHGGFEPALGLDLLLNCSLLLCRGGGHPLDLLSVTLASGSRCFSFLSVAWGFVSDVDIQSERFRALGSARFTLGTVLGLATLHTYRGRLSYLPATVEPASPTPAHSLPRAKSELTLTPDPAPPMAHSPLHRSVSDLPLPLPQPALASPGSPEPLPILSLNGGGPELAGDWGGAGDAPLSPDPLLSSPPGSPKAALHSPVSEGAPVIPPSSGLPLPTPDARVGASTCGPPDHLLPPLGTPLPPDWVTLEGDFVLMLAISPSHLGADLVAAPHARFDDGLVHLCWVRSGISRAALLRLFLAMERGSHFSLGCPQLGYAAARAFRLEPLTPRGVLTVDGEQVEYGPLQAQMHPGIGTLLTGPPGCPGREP
# [3] = target: T1, Sphingosine kinase 2 (Homo sapiens); settings: at 1 µM
# [4] = target: Casein kinase II subunit alpha (Homo sapiens) (UniProt P68400); settings: at 0.1 µM
# [5] = target: Casein kinase II subunit alpha (Homo sapiens) (UniProt P68400); settings: at 1 µM
# [6] = target: T2, Inhibitor of nuclear factor kappa-B kinase subunit alpha (Homo sapiens) (UniProt O15111); settings: at 0.1 µM
# T2 sequence (whole entry): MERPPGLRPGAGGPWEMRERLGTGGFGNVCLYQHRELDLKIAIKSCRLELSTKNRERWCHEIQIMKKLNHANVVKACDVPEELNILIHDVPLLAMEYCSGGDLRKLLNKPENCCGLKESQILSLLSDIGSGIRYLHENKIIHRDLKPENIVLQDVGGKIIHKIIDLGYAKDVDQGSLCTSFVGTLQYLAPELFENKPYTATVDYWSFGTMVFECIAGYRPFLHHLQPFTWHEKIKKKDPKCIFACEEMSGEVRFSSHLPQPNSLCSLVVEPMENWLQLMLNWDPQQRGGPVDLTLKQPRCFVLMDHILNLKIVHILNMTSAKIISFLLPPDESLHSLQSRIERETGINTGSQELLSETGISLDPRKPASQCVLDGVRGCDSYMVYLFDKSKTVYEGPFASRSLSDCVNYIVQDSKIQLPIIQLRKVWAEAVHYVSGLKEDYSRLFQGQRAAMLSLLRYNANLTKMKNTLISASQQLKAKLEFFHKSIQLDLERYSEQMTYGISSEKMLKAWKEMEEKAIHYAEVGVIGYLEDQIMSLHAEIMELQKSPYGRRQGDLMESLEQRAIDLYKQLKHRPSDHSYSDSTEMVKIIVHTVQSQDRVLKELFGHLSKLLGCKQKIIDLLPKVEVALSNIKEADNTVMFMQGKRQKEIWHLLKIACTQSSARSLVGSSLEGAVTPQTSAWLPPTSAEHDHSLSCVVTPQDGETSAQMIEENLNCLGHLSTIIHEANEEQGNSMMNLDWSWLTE
# [7] = target: T2, Inhibitor of nuclear factor kappa-B kinase subunit alpha (Homo sapiens); settings: at 1 µM
# [8] = target: T3, Inhibitor of nuclear factor kappa-B kinase subunit beta (Homo sapiens) (UniProt O14920); settings: at 0.1 µM
# T3 sequence (whole entry): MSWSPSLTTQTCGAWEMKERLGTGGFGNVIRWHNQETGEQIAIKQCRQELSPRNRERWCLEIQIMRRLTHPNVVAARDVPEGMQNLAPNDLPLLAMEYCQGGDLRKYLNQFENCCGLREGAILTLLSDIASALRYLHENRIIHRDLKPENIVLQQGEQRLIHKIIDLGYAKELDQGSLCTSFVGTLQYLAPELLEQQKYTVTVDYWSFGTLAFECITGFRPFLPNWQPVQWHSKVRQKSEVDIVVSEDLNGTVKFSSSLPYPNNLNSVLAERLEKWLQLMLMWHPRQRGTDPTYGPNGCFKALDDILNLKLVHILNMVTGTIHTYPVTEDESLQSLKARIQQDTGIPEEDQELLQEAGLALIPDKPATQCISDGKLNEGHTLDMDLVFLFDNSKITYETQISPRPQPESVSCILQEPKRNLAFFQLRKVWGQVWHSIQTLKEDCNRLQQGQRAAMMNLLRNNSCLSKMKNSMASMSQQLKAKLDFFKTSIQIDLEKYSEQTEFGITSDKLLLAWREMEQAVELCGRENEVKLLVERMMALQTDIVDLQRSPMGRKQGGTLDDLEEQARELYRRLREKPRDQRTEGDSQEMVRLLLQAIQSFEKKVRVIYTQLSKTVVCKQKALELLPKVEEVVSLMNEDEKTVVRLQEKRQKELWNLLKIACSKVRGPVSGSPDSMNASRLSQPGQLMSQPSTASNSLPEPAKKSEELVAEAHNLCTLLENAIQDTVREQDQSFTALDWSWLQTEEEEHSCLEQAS
# [9] = target: T3, Inhibitor of nuclear factor kappa-B kinase subunit beta (Homo sapiens); settings: at 1 µM
# [10] = target: T4, Inhibitor of nuclear factor kappa-B kinase subunit epsilon (Homo sapiens) (UniProt Q14164); settings: at 0.1 µM
# T4 sequence (whole entry): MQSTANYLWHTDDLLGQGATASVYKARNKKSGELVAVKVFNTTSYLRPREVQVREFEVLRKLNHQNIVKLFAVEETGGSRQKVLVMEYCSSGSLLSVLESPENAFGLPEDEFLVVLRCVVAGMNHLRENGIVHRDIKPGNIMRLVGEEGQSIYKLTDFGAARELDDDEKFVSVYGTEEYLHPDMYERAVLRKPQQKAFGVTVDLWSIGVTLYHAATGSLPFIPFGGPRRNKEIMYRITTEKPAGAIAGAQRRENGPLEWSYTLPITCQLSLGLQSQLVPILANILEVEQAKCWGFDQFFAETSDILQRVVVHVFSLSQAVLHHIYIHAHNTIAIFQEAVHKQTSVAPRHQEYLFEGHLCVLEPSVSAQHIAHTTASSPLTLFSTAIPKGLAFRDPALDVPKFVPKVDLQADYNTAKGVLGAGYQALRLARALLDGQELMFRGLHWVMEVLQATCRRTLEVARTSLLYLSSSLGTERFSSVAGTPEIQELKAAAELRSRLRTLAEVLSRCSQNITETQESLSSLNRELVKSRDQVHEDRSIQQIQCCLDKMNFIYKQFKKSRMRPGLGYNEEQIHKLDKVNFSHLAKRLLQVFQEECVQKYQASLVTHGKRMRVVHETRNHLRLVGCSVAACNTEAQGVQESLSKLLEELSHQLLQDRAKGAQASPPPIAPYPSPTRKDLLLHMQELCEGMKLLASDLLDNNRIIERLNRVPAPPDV
# [11] = target: T4, Inhibitor of nuclear factor kappa-B kinase subunit epsilon (Homo sapiens); settings: at 1 µM
# [12] = target: T5, Serine/threonine-protein kinase Nek1 (Homo sapiens) (UniProt Q96PY6); settings: at 0.1 µM
# T5 sequence (whole entry): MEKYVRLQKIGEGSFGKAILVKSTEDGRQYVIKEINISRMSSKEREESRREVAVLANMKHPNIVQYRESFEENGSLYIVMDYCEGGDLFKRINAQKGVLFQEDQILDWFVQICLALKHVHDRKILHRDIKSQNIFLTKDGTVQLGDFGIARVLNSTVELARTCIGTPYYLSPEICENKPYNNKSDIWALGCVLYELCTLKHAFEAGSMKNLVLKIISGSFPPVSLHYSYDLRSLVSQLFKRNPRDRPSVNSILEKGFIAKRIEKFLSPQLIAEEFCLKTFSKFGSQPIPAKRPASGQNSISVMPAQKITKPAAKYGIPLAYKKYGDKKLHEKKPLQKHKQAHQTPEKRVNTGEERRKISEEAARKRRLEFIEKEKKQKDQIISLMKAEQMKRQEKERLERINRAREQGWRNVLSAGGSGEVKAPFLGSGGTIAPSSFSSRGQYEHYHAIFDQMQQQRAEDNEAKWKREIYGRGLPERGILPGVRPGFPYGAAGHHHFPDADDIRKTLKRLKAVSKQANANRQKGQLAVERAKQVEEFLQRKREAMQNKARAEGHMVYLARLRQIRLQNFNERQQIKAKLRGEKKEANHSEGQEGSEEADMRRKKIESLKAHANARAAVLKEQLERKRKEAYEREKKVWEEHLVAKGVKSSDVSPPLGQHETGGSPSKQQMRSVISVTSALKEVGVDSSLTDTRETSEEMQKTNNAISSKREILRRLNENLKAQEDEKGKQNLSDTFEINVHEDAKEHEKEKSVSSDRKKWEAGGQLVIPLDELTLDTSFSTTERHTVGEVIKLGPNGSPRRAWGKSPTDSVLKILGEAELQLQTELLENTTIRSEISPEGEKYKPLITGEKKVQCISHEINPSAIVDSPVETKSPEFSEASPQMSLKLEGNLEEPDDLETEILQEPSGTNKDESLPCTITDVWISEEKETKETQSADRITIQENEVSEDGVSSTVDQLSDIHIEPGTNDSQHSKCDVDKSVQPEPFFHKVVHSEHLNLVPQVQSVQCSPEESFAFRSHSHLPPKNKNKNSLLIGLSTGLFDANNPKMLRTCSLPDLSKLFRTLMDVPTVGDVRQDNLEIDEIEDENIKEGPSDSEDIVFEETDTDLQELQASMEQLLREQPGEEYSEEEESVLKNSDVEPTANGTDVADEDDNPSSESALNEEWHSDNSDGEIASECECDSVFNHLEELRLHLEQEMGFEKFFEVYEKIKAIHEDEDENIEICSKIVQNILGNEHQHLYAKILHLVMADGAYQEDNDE
# [13] = target: T5, Serine/threonine-protein kinase Nek1 (Homo sapiens); settings: at 1 µM
# [14] = target: T6, Serine/threonine-protein kinase Nek2 (Homo sapiens) (UniProt P51955); settings: at 0.1 µM
# T6 sequence (whole entry): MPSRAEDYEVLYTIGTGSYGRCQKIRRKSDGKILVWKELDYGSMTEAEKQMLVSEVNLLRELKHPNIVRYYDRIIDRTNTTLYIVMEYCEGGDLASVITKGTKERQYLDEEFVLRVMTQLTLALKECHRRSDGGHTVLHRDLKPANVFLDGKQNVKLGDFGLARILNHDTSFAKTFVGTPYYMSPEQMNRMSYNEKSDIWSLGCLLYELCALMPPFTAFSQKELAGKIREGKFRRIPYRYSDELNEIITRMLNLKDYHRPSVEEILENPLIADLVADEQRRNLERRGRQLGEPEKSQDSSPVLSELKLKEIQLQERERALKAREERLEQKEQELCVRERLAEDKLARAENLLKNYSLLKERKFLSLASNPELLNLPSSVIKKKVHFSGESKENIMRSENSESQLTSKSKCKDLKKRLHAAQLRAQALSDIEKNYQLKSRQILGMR
# [15] = target: T6, Serine/threonine-protein kinase Nek2 (Homo sapiens); settings: at 1 µM
# [16] = target: Serine/threonine-protein kinase Nek6 (Homo sapiens) (UniProt Q9HC98); settings: at 0.1 µM
# [17] = target: Serine/threonine-protein kinase Nek6 (Homo sapiens) (UniProt Q9HC98); settings: at 1 µM
# [18] = target: Serine/threonine-protein kinase Nek7 (Homo sapiens) (UniProt Q8TDX7); settings: at 0.1 µM
# [19] = target: Serine/threonine-protein kinase Nek7 (Homo sapiens) (UniProt Q8TDX7); settings: at 1 µM
# [20] = target: T7, Serine/threonine-protein kinase Nek9 (Homo sapiens) (UniProt Q8TD19); settings: at 0.1 µM;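 further: reported value is the mean percent inhibition of NEK9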
# T7 sequence (whole entry): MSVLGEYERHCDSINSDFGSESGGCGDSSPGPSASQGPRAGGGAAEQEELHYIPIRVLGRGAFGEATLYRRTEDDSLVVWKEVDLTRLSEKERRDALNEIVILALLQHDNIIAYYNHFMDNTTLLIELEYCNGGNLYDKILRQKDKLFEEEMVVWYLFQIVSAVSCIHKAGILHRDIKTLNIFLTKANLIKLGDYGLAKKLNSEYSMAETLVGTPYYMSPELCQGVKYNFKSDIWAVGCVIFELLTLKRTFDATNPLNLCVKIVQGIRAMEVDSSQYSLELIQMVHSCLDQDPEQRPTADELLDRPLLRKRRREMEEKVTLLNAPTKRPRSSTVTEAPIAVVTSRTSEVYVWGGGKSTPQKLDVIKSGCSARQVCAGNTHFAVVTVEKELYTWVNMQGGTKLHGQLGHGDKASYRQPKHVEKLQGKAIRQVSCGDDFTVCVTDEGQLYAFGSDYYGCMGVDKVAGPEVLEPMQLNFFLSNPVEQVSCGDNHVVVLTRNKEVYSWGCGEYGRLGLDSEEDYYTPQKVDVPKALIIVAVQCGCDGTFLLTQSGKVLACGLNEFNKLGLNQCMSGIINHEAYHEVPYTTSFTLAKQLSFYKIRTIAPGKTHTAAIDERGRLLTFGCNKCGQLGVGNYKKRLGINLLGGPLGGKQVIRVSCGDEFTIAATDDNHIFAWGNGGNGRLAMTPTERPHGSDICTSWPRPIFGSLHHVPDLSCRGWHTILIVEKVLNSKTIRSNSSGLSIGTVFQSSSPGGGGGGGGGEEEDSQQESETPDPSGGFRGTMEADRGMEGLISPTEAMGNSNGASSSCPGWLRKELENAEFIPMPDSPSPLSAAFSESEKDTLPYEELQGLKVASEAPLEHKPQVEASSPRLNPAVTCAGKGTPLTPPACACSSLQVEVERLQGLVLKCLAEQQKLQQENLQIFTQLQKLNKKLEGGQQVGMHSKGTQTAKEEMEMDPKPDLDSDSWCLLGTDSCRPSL
# Chain of Casein kinase II subunit alpha (Homo sapiens) (P68400 whole entry, looked up): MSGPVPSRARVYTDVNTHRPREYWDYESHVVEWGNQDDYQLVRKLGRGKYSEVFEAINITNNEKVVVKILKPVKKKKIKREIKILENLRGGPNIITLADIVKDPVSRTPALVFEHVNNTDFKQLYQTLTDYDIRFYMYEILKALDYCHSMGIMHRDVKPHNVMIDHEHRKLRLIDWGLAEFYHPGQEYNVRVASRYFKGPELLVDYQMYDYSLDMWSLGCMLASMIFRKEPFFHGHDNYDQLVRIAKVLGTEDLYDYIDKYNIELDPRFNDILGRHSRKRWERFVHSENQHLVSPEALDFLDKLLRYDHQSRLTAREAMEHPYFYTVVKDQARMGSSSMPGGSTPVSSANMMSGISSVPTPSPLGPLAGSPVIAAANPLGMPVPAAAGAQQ
# Chain of Serine/threonine-protein kinase Nek7 (Homo sapiens) (Q8TDX7 whole entry, looked up): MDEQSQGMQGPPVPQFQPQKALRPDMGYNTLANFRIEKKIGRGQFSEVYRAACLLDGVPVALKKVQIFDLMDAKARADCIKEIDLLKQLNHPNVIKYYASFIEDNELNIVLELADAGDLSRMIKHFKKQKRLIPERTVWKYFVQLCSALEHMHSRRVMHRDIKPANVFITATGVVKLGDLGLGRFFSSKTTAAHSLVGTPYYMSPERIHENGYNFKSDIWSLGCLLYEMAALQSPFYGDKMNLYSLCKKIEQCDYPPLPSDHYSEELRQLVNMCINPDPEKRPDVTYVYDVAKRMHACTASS
# Chain of Serine/threonine-protein kinase Nek6 (Homo sapiens) (Q9HC98 whole entry): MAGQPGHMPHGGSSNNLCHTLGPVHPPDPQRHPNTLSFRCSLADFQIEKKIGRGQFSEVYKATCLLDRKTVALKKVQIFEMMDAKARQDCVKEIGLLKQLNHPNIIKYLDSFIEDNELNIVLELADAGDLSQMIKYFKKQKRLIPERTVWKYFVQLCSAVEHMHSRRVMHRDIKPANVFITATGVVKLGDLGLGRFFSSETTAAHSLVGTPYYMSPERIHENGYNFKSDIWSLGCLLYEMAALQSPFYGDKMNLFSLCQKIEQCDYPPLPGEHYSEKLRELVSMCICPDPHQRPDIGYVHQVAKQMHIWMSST
# Chain of Sphingosine kinase 1 (Homo sapiens) (Q9NYA1 whole entry): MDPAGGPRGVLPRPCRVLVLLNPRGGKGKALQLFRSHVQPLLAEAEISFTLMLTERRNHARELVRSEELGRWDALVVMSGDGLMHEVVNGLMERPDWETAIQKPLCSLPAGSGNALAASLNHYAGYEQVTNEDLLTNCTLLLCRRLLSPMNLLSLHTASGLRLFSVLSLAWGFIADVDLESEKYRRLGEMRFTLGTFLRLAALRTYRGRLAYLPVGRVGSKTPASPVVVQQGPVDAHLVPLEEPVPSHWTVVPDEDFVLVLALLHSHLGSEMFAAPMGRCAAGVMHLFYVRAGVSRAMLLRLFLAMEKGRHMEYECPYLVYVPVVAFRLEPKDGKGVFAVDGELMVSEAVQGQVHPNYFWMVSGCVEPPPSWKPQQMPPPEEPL
smiles,measurement,setting,value
O=S(=O)(CCOCc1ccc(-c2ccc3ncnc(Nc4ccc(OCc5cccc(F)c5)c(Cl)c4)c3c2)o1)c1ccccc1,inhibition,[1],1.2%
same,inhibition,[2],0.14%
same,inhibition,[3],14.2%
same,inhibition,[4],1.35%
same,inhibition,[5],4.52%
same,inhibition,[6],1.54%
same,inhibition,[7],4.26%
same,inhibition,[8],-0.1%
same,inhibition,[9],0.7%
same,inhibition,[10],1.59%
same,inhibition,[11],0.73%
same,inhibition,[12],1.11%
same,inhibition,[13],1.59%
same,inhibition,[14],3.36%
same,inhibition,[15],2.18%
same,inhibition,[16],0.77%
same,inhibition,[17],0.7%
same,inhibition,[18],1.66%
same,inhibition,[19],5.83%
same,inhibition,[20],5%
